# Measured values as given in the supplement of paper PMC8728848.
# The full list was thinned out, with the strongest signals kept by preference.
# B1: Pbx1 (Cryptococcus neoformans) (protein)
# chain: ATTKCLVSGDQDSINNALALGGEGTTVTLCPGSVHRLNSSIIFTAPSQTLTTLGNPKDRNRAMLVVDGEDLACAIRADCKQCSHAMIRSLVIDGNRPQLLRIPKGDALIEVGNAESQTVRDCKLYEPRGWSALHFREGDERQCRFGHIVDNEIGPCGEEWDDEYDSMDETKPLWGNPRADGISLACKDSIVERNVVYDATDGAIVLFGSAGSTVKNNHVYARTRVILGGINLVDYEPWDGDYTNVKVHHNHLYALGRYFKVGIVIGPASWSDDTESVVHSASVTDNEFSGGYWGYGIVVASAKNFEVLRNKVIWDGEQGVARFSGVPGSRCPKAPENGKPTAFLINRGSAKGIFQDDFVNGEVQHIICLNPDQDPPYKPWRFRDSPEAIAAKQAENPTANSAFDSRIAEALVSYQMSLLNSMDAMTQKVEHLTNPIVDDALPFVHEHERAEADKKARQEASRKEKESGNKDVDMLNVKVEELEKSGRRLKKALDGLKSDFEGLSGRLKKSADENKPIIETIFVTSQNLLLGATSQQN
# Columns and labels:
# Experiment in all cases: glycan array binding signal (z-score within array); higher = stronger binding
# Conditions in all cases: glycan notation: IUPAC condensed, linker removed
# [1] = target: Fuc(a1-2)Gal(b1-3)[Fuc(a1-4)]GlcNAc(b1-2)Man(a1-3)[Fuc(a1-2)Gal(b1-3)[Fuc(a1-4)]GlcNAc(b1-2)Man(a1-3)]Man(b1-4)GlcNAc(b1-4)GlcNAc
# Outline: (§1)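 The binding signal is a Z-score computed within each array. Data were drawn from 3228 arrays in the Consortium for Functional Glycomics database, restricted to those with a known protein sequence. Scores were averaged over arrays of the same protein sequence at different concentrations or buffers, and over linkers, and negative values can be taken as non-binding.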
# [2] = target: Fuc(a1-2)Gal(b1-4)GlcNAc(b1-2)Man
# Outline: as §1
# [3] = target: Fuc(a1-2)[Gal(a1-3)]Gal(b1-4)GlcNAc(b1-2)Man
# Outline: as §1
# [4] = target: Fuc(a1-2)[Gal(a1-4)]Gal(b1-4)GlcNAc
# Outline: as §1
# [5] = target: Fuc(a1-2)[GalNAc(a1-3)]Gal(b1-4)GlcNAc(b1-6)GalNAc
# Outline: as §1
# [6] = target: Fuc(a1-3)[Gal(b1-4)]GlcNAc(b1-6)GalNAc
# Outline: as §1
# [7] = target: Gal(a1-3)Gal(b1-3)GlcNAc(b1-2)Man
# Outline: as §1
# [8] = target: Gal(a1-4)Gal(b1-3)GlcNAc(b1-2)Man(a1-3)[Gal(a1-4)Gal(b1-3)GlcNAc(b1-2)Man(a1-6)]Man(b1-4)GlcNAc(b1-4)GlcNAc
# Outline: as §1
# [9] = target: Gal(b1-3)GlcNAc(a1-3)Gal(b1-4)GlcNAc
# Outline: as §1
# [10] = target: Gal(b1-3)GlcNAc(b1-2)Man(a1-3)[GlcNAc(b1-4)][Gal(b1-3)GlcNAc(b1-2)Man(a1-6)]Man(b1-4)GlcNAc(b1-4)GlcNAc
# Outline: as §1
# [11] = target: Gal(b1-3)GlcNAc(b1-3)Gal(b1-4)Glc
# Outline: as §1
# [12] = target: Gal(b1-3)GlcNAc(b1-3)Gal(b1-4)GlcNAc(b1-3)Gal(b1-4)GlcNAc(b1-2)[Gal(b1-3)GlcNAc(b1-3)Gal(b1-4)GlcNAc(b1-3)Gal(b1-4)GlcNAc(b1-6)]Man(a1-6)[Gal(b1-3)GlcNAc(b1-3)Gal(b1-4)GlcNAc(b1-3)Gal(b1-4)GlcNAc(b1-2)Man(a1-3)]Man(b1-4)GlcNAc(b1-4)[Fuc(a1-6)]GlcNAc
# Outline: as §1
# [13] = target: Gal(b1-4)GlcNAc(b1-2)Man(a1-3)Man(b1-4)GlcNAc(b1-4)GlcNAc
# Outline: as §1
# [14] = target: Gal(b1-4)GlcNAc(b1-2)[Gal(b1-4)GlcNAc(b1-4)]Man(a1-3)[Gal(b1-4)GlcNAc(b1-2)[Gal(b1-4)GlcNAc(b1-6)]Man(a1-6)]Man(b1-4)GlcNAc(b1-4)GlcNAc
# Outline: as §1
# [15] = target: Gal(b1-4)GlcNAc(b1-3)Gal(b1-4)GlcNAc(b1-2)Man(a1-3)[Gal(b1-4)GlcNAc(b1-3)Gal(b1-4)GlcNAc(b1-2)Man(a1-6)]Man(b1-4)GlcNAc(b1-4)GlcNAc
# Outline: as §1
# [16] = target: Gal(b1-4)GlcNAc(b1-3)Gal(b1-4)GlcNAc(b1-3)Gal(b1-4)GlcNAc(b1-2)Man(a1-3)[Gal(b1-4)GlcNAc(b1-3)Gal(b1-4)GlcNAc(b1-3)Gal(b1-4)GlcNAc(b1-2)Man(a1-6)]Man(b1-4)GlcNAc(b1-4)GlcNAc
# Outline: as §1
# [17] = target: Gal(b1-4)GlcNAc(b1-3)Gal(b1-4)GlcNAc(b1-3)Gal(b1-4)GlcNAc(b1-3)Gal(b1-4)GlcNAc(b1-3)Gal(b1-4)GlcNAc(b1-2)Man(a1-3)[Gal(b1-4)GlcNAc(b1-3)Gal(b1-4)GlcNAc(b1-3)Gal(b1-4)GlcNAc(b1-3)Gal(b1-4)GlcNAc(b1-3)Gal(b1-4)GlcNAc(b1-2)Man(a1-6)]Man(b1-4)GlcNAc(b1-4)[Fuc(a1-6)]GlcNAc
# Outline: as §1
# [18] = target: Gal(b1-4)GlcNAc(b1-3)Gal(b1-4)GlcNAc(b1-3)Gal(b1-4)GlcNAc(b1-3)Gal(b1-4)GlcNAc(b1-3)Gal(b1-4)GlcNAc(b1-2)[Gal(b1-4)GlcNAc(b1-3)Gal(b1-4)GlcNAc(b1-3)Gal(b1-4)GlcNAc(b1-3)Gal(b1-4)GlcNAc(b1-3)Gal(b1-4)GlcNAc(b1-6)]Man(a1-6)[Gal(b1-4)GlcNAc(b1-3)Gal(b1-4)GlcNAc(b1-3)Gal(b1-4)GlcNAc(b1-3)Gal(b1-4)GlcNAc(b1-3)Gal(b1-4)GlcNAc(b1-2)Man(a1-3)]Man(b1-4)GlcNAc(b1-4)[Fuc(a1-6)]GlcNAc
# Outline: as §1
# [19] = target: Gal(b1-4)GlcNAc(b1-3)Gal(b1-4)GlcNAc(b1-3)Gal(b1-4)GlcNAc(b1-3)Gal(b1-4)GlcNAc(b1-3)Gal(b1-4)GlcNAc(b1-3)Gal(b1-4)GlcNAc(b1-2)Man(a1-3)[Gal(b1-4)GlcNAc(b1-3)Gal(b1-4)GlcNAc(b1-3)Gal(b1-4)GlcNAc(b1-3)Gal(b1-4)GlcNAc(b1-3)Gal(b1-4)GlcNAc(b1-3)Gal(b1-4)GlcNAc(b1-2)Man(a1-6)]Man(b1-4)GlcNAc(b1-4)GlcNAc
# Outline: as §1
# [20] = target: Gal(b1-4)GlcNAc(b1-3)Gal(b1-4)GlcNAc(b1-6)[Gal(b1-3)]GalNAc
# Outline: as §1
# [21] = target: Gal(b1-6)Gal
# Outline: as §1
# [22] = target: Gal4S6S(b1-4)GlcNAc
# Outline: as §1
# [23] = target: Gal6S(b1-3)GlcNAc
# Outline: as §1
# [24] = target: GalNAc3S(b1-4)[Fuc(a1-3)]GlcNAc
# Outline: as §1
binder,measurement,setting,value
B1,glycan array binding signal (z-score),[1],2.82
same,glycan array binding signal (z-score),[2],-0.654
same,glycan array binding signal (z-score),[3],-0.203
same,glycan array binding signal (z-score),[4],0.002
same,glycan array binding signal (z-score),[5],0.252
same,glycan array binding signal (z-score),[6],2.34
same,glycan array binding signal (z-score),[7],1.04
same,glycan array binding signal (z-score),[8],2.14
same,glycan array binding signal (z-score),[9],-0.304
same,glycan array binding signal (z-score),[10],0.415
same,glycan array binding signal (z-score),[11],-0.533
same,glycan array binding signal (z-score),[12],15
same,glycan array binding signal (z-score),[13],-0.195
same,glycan array binding signal (z-score),[14],0.072
same,glycan array binding signal (z-score),[15],2.91
same,glycan array binding signal (z-score),[16],2.41
same,glycan array binding signal (z-score),[17],5.6
same,glycan array binding signal (z-score),[18],4.38
same,glycan array binding signal (z-score),[19],1.03
same,glycan array binding signal (z-score),[20],2.33
same,glycan array binding signal (z-score),[21],-0.233
same,glycan array binding signal (z-score),[22],-0.366
same,glycan array binding signal (z-score),[23],0.304
same,glycan array binding signal (z-score),[24],0.766
